Source: PubChem BioAssay
The list is not random: actives were taken first. Their share in the collection is about 5%.
SENP8 block-1 – inhibitors of human SENP8 protease; AID 2540; purified SENP8, Z-RLRGG-aminoluciferin cleavage, luminescence; hit rate 1.2% among 330,000; inhibition, % at 10 µM; in the data active = inhibition above about 50%
EBI2 antag – blocks human EBI2 receptor beta-arrestin signaling | hit rate 0.81% among 360,000 | inhibition, % at 5 µM | EBI2 beta-arrestin recruitment, luminescence, 7a,25-OHC stimulated | P32249; in the data active = inhibition above about 38%;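 also: enzyme fragment complementation signal reports receptor beta-arrestin coupling in cells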
SENP6 inh – inhibitors of human SENP6 protease; hit rate 1.8% among 330,000; Recombinant SENP6 catalytic domain, aminoluciferin luminescence; inhibition, % at 10 µM; AID 2599; Q9GZR1;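 active = inhibition above about 50% at the single tested dose, limit read from the data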
Target sequence (Q9GZR1 628-1112 limits assumed): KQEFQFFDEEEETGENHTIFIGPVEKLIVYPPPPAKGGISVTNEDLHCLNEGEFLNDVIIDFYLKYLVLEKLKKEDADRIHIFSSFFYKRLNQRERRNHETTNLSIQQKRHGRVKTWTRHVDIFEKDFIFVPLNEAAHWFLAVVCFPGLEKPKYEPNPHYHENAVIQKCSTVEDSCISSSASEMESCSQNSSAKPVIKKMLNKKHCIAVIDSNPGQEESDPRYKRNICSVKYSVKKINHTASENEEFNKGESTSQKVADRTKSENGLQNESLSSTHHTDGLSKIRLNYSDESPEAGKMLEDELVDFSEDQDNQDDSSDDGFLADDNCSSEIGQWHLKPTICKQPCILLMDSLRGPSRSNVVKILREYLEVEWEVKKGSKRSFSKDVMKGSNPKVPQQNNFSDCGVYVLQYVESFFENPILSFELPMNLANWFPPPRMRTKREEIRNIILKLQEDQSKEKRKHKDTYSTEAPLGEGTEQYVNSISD
SENP7 block – inhibitors of human SENP7 protease; Q9BQF6; recombinant SENP7, Z-RLRGG-aminoluciferin luminescence, 40 min; inhibition, % at 5 µM; hit rate 1.5% among 330,000; AID 434973;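 active = inhibition above about 50% at the single test dose, limit read from the data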
SENP8 block-2 – inhibitors of human SENP8 protease; Q96LD8; recombinant SENP8, Nedd8 substrate fluorescence; inhibition, % at 20 µM; hit rate 0.64% among 360,000; AID 602440; in the data active = inhibition mostly above about 40%, no sharp cut-off; inactive = mostly below about 27%
AHR act – activates the human aryl hydrocarbon receptor | AHR-responsive luciferase reporter cells, luminescence | activation, % at 5 µM | hit rate 2.5% among 320,000; in the data active = activation above about 47%
SENP8 confirm – human SENP8 inhibition, confirmed | shares compounds with SENP7 block | Recombinant SENP8, Z-RLRGG-aminoluciferin luminescence, 60 min | inhibition, % at 12.5 µM | hit rate 40% among 6,200 | AID 488912;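 active = mean inhibition across replicates above about 50%, limit read from the data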
SENP6 conf – human SENP6 inhibition, confirmed; shares compounds with SENP7 block; recombinant SENP6, Z-RLRGG-aminoluciferin luminescence; inhibition, % at 12.5 µM; hit rate 58% among 6,200
SENP7 conf – human SENP7 inhibition, confirmed. shares compounds with SENP7 block. recombinant SENP7, Z-RLRGG-aminoluciferin luminescence, 40 min. inhibition, % at 12.5 µM. hit rate 69% among 6,200
Casp3 SENP sel – selectivity test for SENP inhibitors: human caspase-3 inhibition; AID 488918; inhibition, % at 12.5 µM; purified caspase-3, Z-DEVD-aminoluciferin luminescence, 60 min; hit rate 60% among 6,200; shares compounds with SENP7 block;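 active = mean inhibition above about 50%, limit read from the data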
Target sequence (P42574 28-227 limits assumed): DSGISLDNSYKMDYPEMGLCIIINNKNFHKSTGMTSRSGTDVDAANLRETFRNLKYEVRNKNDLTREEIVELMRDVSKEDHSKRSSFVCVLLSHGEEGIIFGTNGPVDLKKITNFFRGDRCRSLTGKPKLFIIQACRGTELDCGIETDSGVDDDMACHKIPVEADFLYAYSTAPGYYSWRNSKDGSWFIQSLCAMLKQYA
Luc interf – counter-screen for SENP inhibitors: luminescence interference | shares compounds with SENP7 block | inhibition, % at 12.5 µM | Pre-incubated SENP8/Z-RLRGG-aminoluciferin, luciferase luminescence interference | hit rate 39% among 6,200;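 active = mean inhibition above about 50% when retested at one dose, limit read from the data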
Of the large screens only hits and unclear results are named; the others gave an inactive call (follow-up assays come after a bar, where shown).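 The calls were made as follows, unless noted: active = mean inhibition above about 50% in the one-dose retest (limit read from the data); inactive = the rest.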

O=C(NCc1cccnc1)c1ccc(NS(=O)(=O)c2ccc(F)cc2)cc1	none
O=C(Nc1ccc(COc2ccccc2)cc1)Nc1cccc(C(=O)O)c1	SENP8 block-1 93, SENP6 inh 97, SENP7 block 92 | SENP8 confirm inactive | SENP6 conf 100 | SENP7 conf inactive | Casp3 SENP sel 60 | Luc interf inactive
Brc1ccc(-c2nc3ccccc3s2)s1	SENP8 block-1 95, SENP6 inh 95, SENP7 block 96 | SENP8 confirm 66 | SENP6 conf 82 | SENP7 conf 87 | Casp3 SENP sel inactive | Luc interf 67
O=C(Nc1ccc(F)cc1)Oc1ccc[nH]c1=O	SENP7 block 53 | SENP8 confirm inactive | SENP6 conf inactive | SENP7 conf inactive | Casp3 SENP sel inactive | Luc interf inactive
O=C(Nc1sc2c(c1C(=O)O)CCCC2)c1cccc(Cl)c1	SENP8 block-1 91.0, SENP6 inh 91.9 (no result: AHR act) | SENP8 confirm 96.2 | SENP6 conf 96.1 | SENP7 conf 99.4 | Casp3 SENP sel 87.1 | Luc interf 95.7
COCCNC(=O)/C(C#N)=C/c1ccc(O)cc1	SENP8 block-1 77, SENP6 inh 92, SENP7 block 82 | SENP8 confirm inactive | SENP6 conf 79 | SENP7 conf 96 | Casp3 SENP sel 83 | Luc interf 80
CC(=O)c1cccc(NC(=O)CN(C)S(=O)(=O)c2cccc3nsnc23)c1	none
CCc1nnc(NC(=O)CC(=O)Nc2ccccc2C(=O)O)s1	SENP6 inh 78, SENP7 block 55 | SENP8 confirm 68 | SENP6 conf 63 | SENP7 conf 89 | Casp3 SENP sel 88 | Luc interf 71
COc1ccc(CCC(=O)N2CCN(S(=O)(=O)c3cccc(C(F)(F)F)c3)CC2)cc1OC	none
O=C(CCc1ccccc1)c1ccc2c(c1)OCCCO2	SENP6 inh 57.9 | SENP8 confirm inactive | SENP6 conf inactive | SENP7 conf 76.3 | Casp3 SENP sel inactive | Luc interf inactive
Cc1[nH]n(-c2ccc([N+](=O)[O-])cc2)c(=O)c1/C=N/N1CCOCC1	SENP6 inh 78.4, SENP7 block 57.6 | SENP8 confirm inactive | SENP6 conf inactive | SENP7 conf inactive | Casp3 SENP sel inactive | Luc interf inactive
c1ccc(-c2cc(-c3ccccc3)on2)cc1	SENP8 block-1 87.4, SENP7 block 97.6 | SENP8 confirm inactive | SENP6 conf 84.9 | SENP7 conf inactive | Casp3 SENP sel 56.5 | Luc interf inactive
Cc1ccc(S(=O)(=O)N2CCN(C(=O)COC(=O)CNC(=O)c3ccc(Cl)cc3Cl)CC2)c(C)c1	none (no result: SENP8 block-1, SENP6 inh, SENP7 block, AHR act)
O=C(c1cccc([N+](=O)[O-])c1)c1ccc2[nH]c(=O)[nH]c2c1	none
COc1ccc(CN2C(=O)Cc3c2nc(N)c2c(N)nc(N4CCCCC4)c(C#N)c32)cc1	SENP6 inh 61 (no result: EBI2 antag, SENP8 block-2) | SENP8 confirm inactive | SENP6 conf inactive | SENP7 conf inactive | Casp3 SENP sel inactive | Luc interf inactive
CCOc1ccc(N(CC(=O)NC2CCCCC2)C(=O)CCC(=O)Nc2cc(C)ccn2)cc1	none
[O-][n+]1cccc2c(Br)cc(Br)c(O)c21	SENP6 inh 80.9 | SENP8 confirm inactive | SENP6 conf inactive | SENP7 conf inactive | Casp3 SENP sel inactive | Luc interf inactive
COC(=O)CSc1nnc(-c2sc3ccccc3c2Cl)o1	SENP6 inh 70, SENP7 block 56 | SENP8 confirm inactive | SENP6 conf inactive | SENP7 conf inactive | Casp3 SENP sel inactive | Luc interf inactive
Cc1ccc(S(=O)(=O)N[C@H](C(=O)OCC(=O)NC(=O)c2cccn2C)C(C)C)cc1	none (no result: SENP8 block-1, SENP6 inh, SENP7 block, AHR act)
COc1ccc(OCc2ccc(C(=O)O)cc2)cc1	SENP8 block-1 51, SENP6 inh 84, SENP7 block 68 | SENP8 confirm 81 | SENP6 conf 76 | SENP7 conf 94 | Casp3 SENP sel 62 | Luc interf 78
COc1cccc(-c2cc(C(=O)Nc3cccc(O)c3)no2)c1	SENP8 block-1 94, SENP6 inh 99, SENP7 block 97 | SENP8 confirm 88 | SENP6 conf 90 | SENP7 conf 102 | Casp3 SENP sel 92 | Luc interf 90
CN(C(=O)c1ccco1)c1nc2c(s1)CCCC2	SENP8 block-1 85, SENP7 block 92 | SENP8 confirm inactive | SENP6 conf 91 | SENP7 conf 101 | Casp3 SENP sel 94 | Luc interf 89
CCOCC(=O)N1CCN(c2ccccc2OC)CC1	none
COc1cccc(/C=N/NC(=O)c2cccs2)c1	SENP6 inh 55.1, SENP7 block 61.9 | SENP8 confirm 53.5 | SENP6 conf 50.2 | SENP7 conf 84.2 | Casp3 SENP sel 70.8 | Luc interf 64.2
O=S1(=O)CCN(Cc2ccncc2)CC1	none (no result: SENP8 block-1, SENP6 inh, SENP7 block, AHR act)
Cc1ccc(-c2cc(-c3ccccc3)no2)cc1	SENP8 block-1 92.2, SENP6 inh 96.6, SENP7 block 98.0 | SENP8 confirm inactive | SENP6 conf inactive | SENP7 conf 70.7 | Casp3 SENP sel inactive | Luc interf inactive
COc1cc2nc(CN3CCN(C(c4ccccc4)c4ccccc4)CC3)[nH]c(=O)c2cc1OC	none (no result: EBI2 antag, SENP8 block-2)
COc1ccc(C(=O)N=c2sc3ccccc3n2C)cc1	SENP8 block-1 68.8, SENP7 block 77.1 | SENP8 confirm inactive | SENP6 conf inactive | SENP7 conf inactive | Casp3 SENP sel inactive | Luc interf inactive
CCN(Cc1ccncc1)C(=O)c1ccccc1NS(=O)(=O)c1ccc(F)cc1	none
CN(C(=O)c1ccc(NC(=O)Cc2ccccc2)cc1)c1ccccc1	SENP6 inh 54, SENP7 block 61 | SENP8 confirm inactive | SENP6 conf inactive | SENP7 conf 74 | Casp3 SENP sel 65 | Luc interf 59
O=C(Nc1ccccc1N1CCCC1)c1ccc(Cl)cc1Cl	none
Cc1cc(C(=O)CN2C(=O)C(=O)N(Cc3ccccc3)C2=O)c(C)n1-c1ccc2c(c1)OCCO2	none
Cc1cccc(/C=C/c2nc3ccccc3c(=O)[nH]2)c1	SENP8 block-1 75, SENP6 inh 87, SENP7 block 97 | SENP8 confirm inactive | SENP6 conf 68 | SENP7 conf inactive | Casp3 SENP sel 79 | Luc interf inactive
Nc1ccccc1C#Cc1ccccc1	SENP8 block-1 56.9, SENP6 inh 66.9, SENP7 block 65.6 | SENP8 confirm inactive | SENP6 conf 75.5 | SENP7 conf 91.2 | Casp3 SENP sel 59.2 | Luc interf 63.1
